About 75 (2%) of roughly 3,200 compounds showed an effect of 50% or more. The sample as a whole holds a higher share of strong results than the screen did.
System: T1, S. aureus MSSA476
T1 construct: MSSA476
Design: species or system S. aureus MSSA476 (TSB) or V. cholerae SAD30 (LB); 384-well bacterial growth screen at 25 uM, OD600 relative to DMSO control
Settings: relative growth, OD600, TSB; 25 µM; inhibitor

SMILES | % of control remaining [%]
Cc1cc(C(=O)CCl)c(C)n1C(C)c1ccccc1 (stereo not drawn) [10-P17, 2-chloro-1-[2,5-dimethyl-1-(1-phenylethyl)-1H-pyrrol-3-yl]ethan-1-one] | 101.563
O=C1CCc2cc(C(=O)CCl)c(F)cc2N1 [10-O20, 6-(2-chloroacetyl)-7-fluoro-1,2,3,4-tetrahydroquinolin-2-one] | 3.75
C=CC(=O)Nc1ccccc1CCC(N)=O [1-A18, N-[2-(2-carbamoylethyl)phenyl]prop-2-enamide] | 117.099
Cc1cc(C(=O)CCl)c(C)n1Cc1ccc(F)cc1 [10-N17, 2-chloro-1-{1-[(4-fluorophenyl)methyl]-2,5-dimethyl-1H-pyrrol-3-yl}ethan-1-one] | 4.6875
Cl.O=C(CCl)c1ccncc1 [10-M09, 2-chloro-1-(pyridin-4-yl)ethan-1-one hydrochloride] | 111.875
O=C(CCl)c1cn(-c2cccc(C(F)(F)F)c2)nn1 [10-C09, 2-chloro-1-{1-[3-(trifluoromethyl)phenyl]-1H-1,2,3-triazol-4-yl}ethan-1-one] | -0.3125
N#CC(=Cc1ccc(C(F)(F)F)cc1)C(=O)Nc1ccccc1 [9-I04, 2-cyano-N-phenyl-3-[4-(trifluoromethyl)phenyl]prop-2-enamide] | 99.7753
CC(Cl)C(=O)Nc1sc(-c2ccccc2)cc1C(N)=O (stereo not drawn) [4-H13, 2-(2-chloropropanamido)-5-phenylthiophene-3-carboxamide] | 58.3135
C=CC(=O)NC(Cn1cncn1)c1ccccc1 (stereo not drawn) [3-F17, N-[1-phenyl-2-(1H-1,2,4-triazol-1-yl)ethyl]prop-2-enamide] | 118.415
Cc1ccccc1NC(=O)C(C#N)=Cc1ccc2c(c1)OCCO2 [8-J03, 2-cyano-3-(2,3-dihydro-1,4-benzodioxin-6-yl)-N-(2-methylphenyl)prop-2-enamide] | 129.461
O=C(CCl)NCCS(=O)(=O)N1CCc2ccccc21 [6-H04, 2-chloro-N-[2-(2,3-dihydro-1H-indole-1-sulfonyl)ethyl]acetamide] | 86.0488
O=C1C=CC(=O)N1CCc1ccc(F)cc1 [10-C21, 1-[2-(4-fluorophenyl)ethyl]-2,5-dihydro-1H-pyrrole-2,5-dione] | 70.9375
Cc1cc(C(=O)CCl)c(C)n1-c1ccc(OC(F)F)c(Cl)c1 [10-K04, 2-chloro-1-{1-[3-chloro-4-(difluoromethoxy)phenyl]-2,5-dimethyl-1H-pyrrol-3-yl}ethan-1-one] | 0
Cc1nn(C)c(C)c1NC(=O)C(C)Cl (stereo not drawn) [6-C07, 2-chloro-N-(1,3,5-trimethyl-1H-pyrazol-4-yl)propanamide] | 84.6829
O=C(CCl)N1c2ccccc2SCC1c1ccccc1 (stereo not drawn) [4-M18, 2-chloro-1-(3-phenyl-3,4-dihydro-2H-1,4-benzothiazin-4-yl)ethan-1-one] | 9.528
CCN(CC(=O)NC1CCS(=O)(=O)C1)C(=O)CCl (stereo not drawn) [4-I19, 2-chloro-N-{[(1,1-dioxo-1lambda6-thiolan-3-yl)carbamoyl]methyl}-N-ethylacetamide] | 127.68
Cc1cc(C(=O)CCl)c(C)n1CCc1ccc(F)cc1 [10-G14, 2-chloro-1-{1-[2-(4-fluorophenyl)ethyl]-2,5-dimethyl-1H-pyrrol-3-yl}ethan-1-one] | 123.75
N#CC(=Cc1ccc([N+](=O)[O-])o1)C(=O)NCc1ccco1 [8-I17, 2-cyano-N-[(furan-2-yl)methyl]-3-(5-nitrofuran-2-yl)prop-2-enamide] | -0.6639
CN1C(=O)Cc2cc(C(=O)CCl)ccc21 [10-G07, 5-(2-chloroacetyl)-1-methyl-2,3-dihydro-1H-indol-2-one] | 132.813
C=CC(=O)NCc1cc(Cl)cc(S(C)(=O)=O)c1 [3-N15, N-[(3-chloro-5-methanesulfonylphenyl)methyl]prop-2-enamide] | 97.5185
C=CC(=O)NC12CC3(C)CC(C)(CC(O)(C3)C1)C2 [1-K17, N-(3-hydroxy-5,7-dimethyladamantan-1-yl)prop-2-enamide] | 111.473
CC(Cl)C(=O)NC(C)c1ccc(C(F)(F)F)nc1Cl (stereo not drawn) [7-G09, 2-chloro-N-{1-[2-chloro-6-(trifluoromethyl)pyridin-3-yl]ethyl}propanamide] | 111.774
CC1CSc2ccccc2N(C(=O)CCl)C1 (stereo not drawn) [5-H07, 2-chloro-1-(3-methyl-2,3,4,5-tetrahydro-1,5-benzothiazepin-5-yl)ethan-1-one] | 104.554
O=C(CCl)N1N=C(c2cccs2)CC1c1ccc(F)cc1 (stereo not drawn) [4-O20, 2-chloro-1-[5-(4-fluorophenyl)-3-(thiophen-2-yl)-4,5-dihydro-1H-pyrazol-1-yl]ethan-1-one] | 137.589
N#CC(=Cc1c(F)c(F)c(F)c(F)c1F)C(=O)NC1CCCCC1 [8-O15, 2-cyano-N-cyclohexyl-3-(2,3,4,5,6-pentafluorophenyl)prop-2-enamide] | 32.5311
C=CC(=O)NCCc1ccccc1OC [2-O03, N-[2-(2-methoxyphenyl)ethyl]prop-2-enamide] | 95.7354
COc1cc(C)c(C=C(C#N)C(=O)Nc2ccc(C)cc2)cc1C(C)C [9-C04, 2-cyano-3-[4-methoxy-2-methyl-5-(propan-2-yl)phenyl]-N-(4-methylphenyl)prop-2-enamide] | 99.176
O=C(CCl)NC1CC(=O)N(c2cccc(C(F)(F)F)c2)C1 (stereo not drawn) [5-E09, 2-chloro-N-{5-oxo-1-[3-(trifluoromethyl)phenyl]pyrrolidin-3-yl}acetamide] | 113.661
Cc1ccc(C=C(C#N)C(=O)NC2CCCCC2)cc1C [8-G10, 2-cyano-N-cyclohexyl-3-(3,4-dimethylphenyl)prop-2-enamide] | 108.216
O=C(CCl)c1ccc2c(c1)CCN(C(=O)C(F)(F)F)C2 [10-E09, 1-[6-(2-chloroacetyl)-1,2,3,4-tetrahydroisoquinolin-2-yl]-2,2,2-trifluoroethan-1-one] | 20.625

Source: article PMC11995724, “Antibiotic target discovery by integrated phenotypic and activity-based profiling of electrophilic fragments” (Cell chemical biology, 2025)
